# Target: T1, Rhodopsin kinase GRK7 (Homo sapiens) (UniProt Q8WTQ7)
# T1 sequence (whole entry): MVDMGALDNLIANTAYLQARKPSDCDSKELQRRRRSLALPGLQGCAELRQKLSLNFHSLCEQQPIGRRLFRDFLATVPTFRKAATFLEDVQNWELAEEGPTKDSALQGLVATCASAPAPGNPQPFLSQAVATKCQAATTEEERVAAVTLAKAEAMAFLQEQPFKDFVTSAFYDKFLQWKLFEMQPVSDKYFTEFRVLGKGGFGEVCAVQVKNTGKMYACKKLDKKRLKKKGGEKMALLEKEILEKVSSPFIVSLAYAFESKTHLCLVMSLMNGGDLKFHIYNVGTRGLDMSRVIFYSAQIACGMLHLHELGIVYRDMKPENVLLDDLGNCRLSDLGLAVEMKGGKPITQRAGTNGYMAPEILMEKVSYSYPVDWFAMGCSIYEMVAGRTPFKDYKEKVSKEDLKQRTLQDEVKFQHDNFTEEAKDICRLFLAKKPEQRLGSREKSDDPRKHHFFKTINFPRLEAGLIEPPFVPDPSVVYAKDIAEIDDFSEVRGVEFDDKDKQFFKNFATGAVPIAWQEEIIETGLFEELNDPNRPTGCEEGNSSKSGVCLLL
# Conditions: at 10 µM
row,Structure (SMILES),residual activity [%]
1,O=C1NC(=O)c2c1c1c3ccccc3[nH]c1n1cncc21,76
2,O=C1Nc2ccc(Cl)cc2/C1=C/c1cc(Cl)c(O)c(Cl)c1,79
3,NC(=O)Nc1sc(-c2ccc(F)cc2)cc1C(N)=O,19
4,COc1ccc2c(c1)c(C1=C(c3c[nH]c4ccccc34)C(=O)NC1=O)cn2CCCN(C)C,44
5,Nc1ncnc2c1c(-c1ccc(Oc3ccccc3)cc1)cn2C1CCCC1,69
6,O=C1NC(=O)C(c2cn(CCCn3ccnc3)c3ccccc23)=C1Nc1ccccc1,22
7,CN(C)S(=O)(=O)c1ccc2c(c1)/C(=C/c1cc3c([nH]1)CCCC3)C(=O)N2,78
8,CC(C)[C@H](CO)Nc1nc(Nc2cc(N)cc(Cl)c2)c2ncn(C(C)C)c2n1,10
9,O=C(NC(NC(=S)Nc1ccc(F)c([N+](=O)[O-])c1)C(Cl)(Cl)Cl)C(c1ccccc1)c1ccccc1 (centres undefined),98
10,COc1cc2nccc(Oc3ccc(NC(=S)NC(=O)c4ccccc4C)cc3)c2cc1OC,84
11,CCCC(=O)Oc1ccc2[nH]c(C(=O)c3cc4ccccc4[nH]3)cc2c1,82
12,O=c1cc(N2CCOCC2)oc2c(-c3ccccc3)cccc12,81
13,Cc1cc(C)c(/C=C2\C(=O)Nc3ccccc32)[nH]1,60
14,O=C(CCCc1ccc(-c2ccccc2F)cc1)Nc1ccc(O)cc1,86
